Bioassay records: PubChem, several laboratories
Shown are actives, neighbours in structure and some others; about 28% of the full set was active somewhere.
D1 mod – allosteric modulators of human D1 dopamine receptor | HEK293 D1, CRE-luciferase, dopamine EC30 potentiation; actives deviate in either direction | P21728 | AID 641 | 58,000 tested, 5.9% active | B-score at 10 µM;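 active = luminescence count or its row- and column-corrected plate score outside the 99.7% band of the plate's sample wells, on either side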
Target sequence (P21728 whole entry, looked up): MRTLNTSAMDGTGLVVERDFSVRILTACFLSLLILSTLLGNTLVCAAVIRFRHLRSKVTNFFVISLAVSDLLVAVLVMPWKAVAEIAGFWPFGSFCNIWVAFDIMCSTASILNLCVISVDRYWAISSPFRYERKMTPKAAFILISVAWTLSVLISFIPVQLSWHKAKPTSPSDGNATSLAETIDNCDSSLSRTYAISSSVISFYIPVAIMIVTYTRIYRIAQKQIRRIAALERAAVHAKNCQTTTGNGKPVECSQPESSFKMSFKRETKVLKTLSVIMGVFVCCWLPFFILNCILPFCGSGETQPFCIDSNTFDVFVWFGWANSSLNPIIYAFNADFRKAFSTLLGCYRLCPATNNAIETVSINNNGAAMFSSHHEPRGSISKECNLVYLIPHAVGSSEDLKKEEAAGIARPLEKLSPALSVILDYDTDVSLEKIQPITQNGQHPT
CYP2C19 inhib – blocks human cytochrome P450 2C19 | CYP2C19 Supersomes, luciferin-H EGE luminescence, 30 min | 96,000 tested, 21% active | P33261 | inhibition, % at 5 µM | AID 778;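 active = CYP2C19 inhibition above a set limit at 5 µM in the primary screen, cut at about 50% in these data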
CYP2C9 activ – activators of human CYP2C9. P11712. recombinant CYP2C9, luciferin-H conversion, luminescence; stronger effect = higher value; factor 1 = untreated enzyme, 0 = blocked. activation factor at 5 µM. 96,000 tested, 1.4% active;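 active = activation factor of 2 or more for CYP2C9 at a 5 µM dose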
hDAT+cocaine – human DAT dopamine uptake with cocaine, either direction | LLC-PK1 hDAT cells, [14C]-dopamine uptake with cocaine IC80; actives deviate in either direction | B-score at 10 µM | 110,000 tested, 1.3% active | AID 449768;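 active = Z score or B-score, a plate-position-corrected score, falls beyond the plate's 99.7% confidence bounds, in either direction; inactive = both scores lie inside the 99.7% bounds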
CYP2C19 act – increases human CYP2C19 enzyme activity | activation factor at 5 µM | recombinant CYP2C19, luciferin-H EGE luminescence; stronger effect = higher value; 0 = fully inhibited enzyme, 1 = untreated enzyme | 96,000 tested, under 10 active | P33261 | AID 1025;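 active = activation factor of at least 2 at 5 µM in the primary screen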
CYP2C9 inh – inhibitors of human CYP2C9; AID 777; inhibition, % at 5 µM; 96,000 tested, 20% active; CYP2C9 Supersomes, luciferin-H conversion, luminescence;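 active = blocking of liver enzyme CYP2C9 beyond about 50% at 5 µM, limit read from the data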
D1 mod confirm – confirmation of human D1 dopamine receptor allosteric modulators; luminescence at 10 µM; 2,200 tested, 88% active; shares compounds with D1 mod; HEK293 D1 CRE-luciferase, dopamine EC30 potentiation; stronger effect = higher value;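 active = luminescence in either of two replicates above the same-plate mean plus 3 SD of the low-dose dopamine control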
D1 ag no DA – secondary test of D1 modulators: activity without dopamine; luminescence at 10 µM; 1,900 tested, 0.8% active; shares compounds with D1 mod; AID 646; HEK293 D1 CRE-luciferase, luminescence, no dopamine; stronger effect = higher value; in the data active = luminescence above about 3900
Isoprot counter – counter-screen for D1 modulators: isoproterenol response in HEK293 cells. HEK293 D1 CRE-luciferase, isoproterenol EC30 counter-screen. AID 647. 2,200 tested, 63% active. shares compounds with D1 mod. calls only at 10 µM;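 active = luminescence in either replicate above plate mean of wells with a partly effective reference agonist dose plus 3 SD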;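 note: isoproterenol raises cAMP through native beta-adrenoceptor Gs so signal bypasses D1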
Of the large screens only hits and unclear results are named; the others gave an inactive call (follow-up assays come after a bar, where shown).

O=[N+]([O-])c1c(NCCCO)cc(Sc2nc3ccccc3s2)c2nonc12	none (no result: D1 mod, hDAT+cocaine)
O=C1c2ccccc2C(Nc2ccc3c(c2)OCO3)N1Cc1ccco1 (stereo unspecified)	D1 mod 7.6 (no result: CYP2C19 inhib, CYP2C9 activ, CYP2C19 act, CYP2C9 inh) | D1 mod confirm 12600 | D1 ag no DA inactive | Isoprot counter active
COc1ccc(-c2nnc3sc(C(C)N4C(=O)c5ccccc5C4=O)nn23)cc1 (stereo unspecified)	D1 mod 9.3 (no result: CYP2C19 inhib, CYP2C9 activ, CYP2C19 act, CYP2C9 inh) | D1 mod confirm 10292 | D1 ag no DA inactive | Isoprot counter active
CC1CCN(S(=O)(=O)c2ccc(NC(=O)CN3CCN(c4ccccc4)CC3)cc2)CC1	none
COC(=O)c1cccc(S(=O)(=O)N2CCC(NC(=O)NC34CC5CC(CC(C5)C3)C4)CC2)c1	D1 mod 4.6 | D1 mod confirm 11624 | D1 ag no DA inactive | Isoprot counter inactive
COc1ccc(-n2cnnc2SCC(=O)NC2CCS(=O)(=O)C2)cc1 (stereo unspecified)	none (no result: D1 mod)
CCCCN1C2CCCC1CC(NC(=O)C1CCCCC1)C2 (stereo unspecified)	none (no result: D1 mod, CYP2C19 inhib, CYP2C9 activ, CYP2C19 act, CYP2C9 inh)
O=C(CSc1nnc(CNC(=O)c2c(F)cccc2Cl)o1)Nc1ccccc1	none
CCOC(=O)[C@@H]1[C@H]2COc3ccccc3[C@@H]2N2C(=O)N(c3ccc(OC)cc3)C(=O)[C@]12C	none (no result: D1 mod, CYP2C19 inhib, CYP2C9 activ, CYP2C19 act, CYP2C9 inh)
COc1ccccc1C(=O)Oc1ccc(C(C)C)cc1	none (no result: D1 mod)
N#Cc1nc(-c2ccccc2F)oc1NCc1ccccc1	D1 mod 7.87, CYP2C9 inh 66.0 | D1 mod confirm 14936 | D1 ag no DA inactive | Isoprot counter active
O=CN1Cc2[nH]c3ccccc3c2N(c2ccc(Cl)cc2)C1=O	D1 mod 9 | D1 mod confirm 10080 | D1 ag no DA inactive | Isoprot counter inactive
COc1ccc(NC(=O)CSc2nnc(-c3ccccc3C)n2C)cc1	none
c1ccc(Cc2nnc3sc(C4COc5ccccc5O4)nn23)cc1 (stereo unspecified)	none (no result: CYP2C19 inhib, CYP2C9 activ, CYP2C19 act, CYP2C9 inh)
FC(F)(F)c1cc(-c2ccco2)nc(NCc2ccco2)n1	D1 mod 15 (no result: CYP2C19 inhib, CYP2C9 activ, CYP2C19 act, CYP2C9 inh) | D1 mod confirm 10384 | D1 ag no DA inactive | Isoprot counter active
CCOC(=O)Nc1ccc2c(c1)N(C(=O)CCN1CCOCC1)c1ccccc1S2	D1 mod 4.82, CYP2C19 inhib 65.2 | D1 mod confirm 10492 | D1 ag no DA inactive | Isoprot counter active
CCOc1ccc(CNC(=O)CCn2c(=O)oc3ccccc32)cc1	D1 mod 5.36 | D1 mod confirm inactive | D1 ag no DA inactive | Isoprot counter inactive
C1=Nc2c(NCc3ccccc3)ncnc2Oc2ccccc21	D1 mod 7.98 | D1 mod confirm 10088 | D1 ag no DA inactive | Isoprot counter active
CCOC(=O)c1sc(=S)n(CC)c1N	D1 mod 5.12, CYP2C19 inhib 83.7, CYP2C9 inh 71.7 | D1 mod confirm 10812 | D1 ag no DA inactive | Isoprot counter inactive
COCOc1cc(O)c(C(=O)/C=C/c2ccccc2)c(OCOC)c1	none (no result: D1 mod, CYP2C19 inhib, CYP2C9 activ, CYP2C19 act, CYP2C9 inh)
O=C(CCCn1c(SCC(=O)NC2CCCC2)nc2ccccc2c1=O)NCC1CCCO1 (stereo unspecified)	none (no result: CYP2C19 inhib, CYP2C9 activ, hDAT+cocaine, CYP2C19 act, CYP2C9 inh)
O=C(CSc1nc(Nc2ccccc2)nc(N2CCOCC2)n1)N1CCCC1	D1 mod 5.57 | D1 mod confirm 9432 | D1 ag no DA inactive | Isoprot counter active
COCCCNC(=O)c1c(N)n(/N=C/c2cccnc2)c2nc3ccccc3nc12	none
COc1ccc(N2CCN(CCCNC(=O)C3CCCN(S(=O)(=O)c4cnc[nH]4)C3)CC2)cc1 (stereo unspecified)	none
CCOC(=O)CNC(=O)COc1ccc(Cl)cc1Br	none
FC(F)(F)c1cc(-c2ccco2)nc(-n2nc(C(F)(F)F)cc2C2CC2)n1	D1 mod 5.3 | D1 mod confirm inactive | D1 ag no DA inactive | Isoprot counter active
c1ccc(-c2nn3c(-c4ccccc4)nnc3s2)cc1	D1 mod 6.25 | D1 mod confirm 14100 | D1 ag no DA inactive | Isoprot counter inactive
Cn1c(C(=O)NCCN2CCOCC2)cc2c(=O)n(C)c3ccccc3c21	none
O=C1c2oc3ccc(Cl)cc3c(=O)c2C(c2ccccn2)N1CCCN1CCOCC1 (stereo unspecified)	none
C/C=C/Cn1c(SCc2ccc(C)cc2)nc2c1c(=O)[nH]c(=O)n2C	D1 mod 12 | D1 mod confirm 26548 | D1 ag no DA inactive | Isoprot counter active
COc1ccc(C2=Nn3c(nnc3-c3ccccc3)SC2)cc1OC	D1 mod 29, CYP2C19 inhib 72 | D1 mod confirm 21404 | Isoprot counter active
CCCc1nnc2n1N=C(c1ccc(OC)c(OC)c1)CS2	D1 mod 26 (no result: CYP2C19 inhib, CYP2C9 activ, CYP2C19 act, CYP2C9 inh) | D1 mod confirm 22008 | Isoprot counter active
CC(C)OC(=O)CSc1nnc(-c2cnccn2)n1-c1ccccc1	D1 mod 5.1 (no result: CYP2C19 inhib, CYP2C9 activ, CYP2C19 act, CYP2C9 inh) | D1 mod confirm 7372 | D1 ag no DA inactive | Isoprot counter inactive
O=C(CN1CCCC1=O)NC1(C(F)(F)F)NC(=O)N(Cc2ccccc2)C1=O (stereo unspecified)	none
Fc1ccc(-c2cc(C(F)(F)F)nc(-n3cncn3)n2)cc1	D1 mod 3.4 | D1 mod confirm 8460 | D1 ag no DA inactive | Isoprot counter inactive
COC(=O)Nc1ccc2c(c1)N(C(=O)CCN1CCOCC1)c1ccccc1S2	D1 mod 4.3 | D1 mod confirm 8120 | D1 ag no DA inactive | Isoprot counter inactive
Cc1cc(Cl)ccc1OCC(=O)N1C(C)CCCC1C (stereo unspecified)	none
CC(=O)N1CCN=C1SCc1ccc(Cl)cc1	none
COc1cccc(-c2nn3c(-c4cc(C)[nH]n4)nnc3s2)c1	D1 mod 3.43 | D1 mod confirm 6292 | D1 ag no DA inactive | Isoprot counter inactive
CCCc1cc2c(c(NC(C)=O)n1)c(=O)oc1ccccc12	D1 mod 7.9 (no result: CYP2C19 inhib, CYP2C9 activ, CYP2C19 act, CYP2C9 inh) | D1 mod confirm 21272 | D1 ag no DA inactive | Isoprot counter active
CC1C=Cc2ccccc2N1C(=O)c1ccccc1 (stereo unspecified)	D1 mod 4 | D1 mod confirm 9976 | D1 ag no DA inactive | Isoprot counter inactive
CCOc1ccc(-c2nnc(-c3cccnc3)o2)cc1OCC	D1 mod 8.1 | D1 mod confirm 20776 | D1 ag no DA inactive | Isoprot counter active
O=C1c2ccccc2C(Nc2ccc3c(c2)OCO3)N1Cc1ccc2c(c1)OCO2 (stereo unspecified)	D1 mod 4.1, CYP2C19 inhib 88, CYP2C9 inh 97 | D1 mod confirm 9888 | D1 ag no DA inactive | Isoprot counter active
